Hits are enriched below; roughly 19% of the tested compounds scored in any of these assays.
TDP1 cell CPT – qHTS for Inhibitors of human tyrosyl-DNA phosphodiesterase 1 (TDP1): qHTS in cells in presence of CPT; chicken DT40 Tdp1-/-;hTDP1 cells + 20 nM CPT, ATP luminescence, 48 h; 420,000 compounds, 12% hits; Potency, µM (doses to about 46.2 µM), inactives show top-dose activity change, negative = growth inhibition, most hits filed as inhibitors; also: nearly all actives have a fitted effect of over 55% in size
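Cell growth measured by CellTiter-Glo luminescence after a minimum 48 h, 37 C compound exposure with 20 nM CPT in Tdp1-knockout DT40 cells stably expressing hTDP1, seeded 400/well; qHTS titration format.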
KB-V1 cytotox – qHTS assay for MDR1-selective chemotherapeutics: Primary screen using the drug-selected MDR subline cells KB-V1; KB-V1 MDR cells viability, CellTiter-Glo, 72 h; Potency, µM (doses to about 46.1 µM), hits mostly cytotoxic; 400,000 compounds, 3.4% hits; AID 1347076, 2019; also: nearly all actives have a fitted effect of over 60% in size
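Following 72 h at 37 degrees C with compound, KB-V1 cell viability was read by CellTiter-Glo luminescence, medium being phenol-red-free DMEM plus 10% FBS; concentration-response parameters came from normalized, curve-fitted qHTS data.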
KB-3-1 tox – qHTS assay for MDR1-selective chemotherapeutics: Primary screen using the parental adenocarcinoma cell KB-3-1; KB-3-1 viability, CellTiter-Glo ATP luminescence, 72 h; Potency, µM (doses to about 46.1 µM), actives largely listed as cytotoxic; 400,000 compounds, 1.4% hits; also: nearly all actives have a fitted effect of over 60% in size
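Parental KB-3-1 viability, qHTS format: 72 h compound exposure, 37 °C; CellTiter-Glo; media-only wells and DMSO plates as controls; concentration-effect fits on corrected data.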
TDP1 cell noCPT – qHTS for Inhibitors of human tyrosyl-DNA phosphodiesterase 1 (TDP1): qHTS in cells in absence of CPT. DT40 Tdp1-/- hTDP1 cells, no CPT, ATP luminescence, 48 h. Potency, µM (top dose mostly 46.2 µM), inactives show at the highest dose activity change, negative = growth inhibition, usual class: inhibitors. 420,000 compounds, 15% hits. AID 686978, 2013; also: nearly all actives have a fitted effect of over 55% in size
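DT40 Tdp1-/-;hTDP1 cells, no CPT (DMSO vehicle only), 400 cells/well; compounds pin-transferred; ≥48 hr, 37 °C; CellTiter-Glo 30 min RT dark, luminescence read.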
HT1080-NT tox – qHTS for induction of synthetic lethality in tumor cells producing 2HG: qHTS for the HT-1080-NT fibrosarcoma cell line. Potency, µM (highest dose often 46.1 µM), for inactives: top-dose activity, negative = less viability, hits mostly cytotoxic. 360,000 compounds, 1.6% hits. HT-1080-NT fibrosarcoma viability, CellTiter-Glo ATP luminescence, 48 h;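 also: NT is the 2HG producing partner of a matched IDH1 knockdown line; 0% = DMSO-treated cells and -100% = media-only wells without cells; nearly all actives have a fitted effect of over 55% in size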
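Viability of the 2HG-overproducing fibrosarcoma line after 48 hours of compound exposure at 37 degrees C was determined by luminescence with CellTiter-Glo, and concentration-effect curves were then fitted and categorized.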
HT1080 IDH1KD tx – qHTS for induction of synthetic lethality in tumor cells producing 2HG: qHTS for the HT-1080-IDH1KD cell line; Potency, µM (titrated, usually from 46.1 µM), without a hit: at the top dose activity, negative = toxicity, hits mostly cytotoxic; 360,000 compounds, 2% hits; HT-1080 IDH1 knockdown viability, ATP luminescence, 48 h;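 also: 0% = DMSO wells and -100% = cell-free medium wells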
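In this qHTS, HT-1080 cells depleted of IDH1 are exposed for 48 h at 37 °C to compound titrations. Toxicity is scored from CellTiter-Glo luminescence, with DMSO as full viability and medium alone as none.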
* hit, by the source's call; i = inactive; ? = inconclusive; . = not tested or not shown; [ ] = dose if it differs, or a comment. Calls follow the shape of the dose curve; as a rule, active = well fitted curve in the direction sought with a large enough effect; inconclusive = small, poorly fitted or top-dose-only effect, or another doubt; inactive = no such curve, though single readings can be large; an effect the other way counts as inactive or inconclusive. Unless noted, % is scaled to controls: 0 for no effect and ±100 for the full control effect; potency is read from the fitted curve at half-maximal effect.

SMILES	TDP1 cell CPT	KB-V1 cytotox	KB-3-1 tox	TDP1 cell noCPT	HT1080-NT tox	HT1080 IDH1KD tx
Cc1cc(=S)nc(-c2ccccn2)[nH]1	3.3µM*	i	?	4.6µM*	-1%	-4%
COc1ccc(C2C(C#N)=C(C)NC3=C2C(=O)c2ccccc23)cc1 (stereo unspecified)	?	i	i	26µM*	1%	10%
O/C(=C\c1ccc2ccccc2n1)c1ccc(O)cc1O	12%	i	i	-21%	?	?
Cc1ccc(NC(=O)CN2C(=O)COc3ccc(S(=O)(=O)Nc4ccccc4)cc32)c(C)c1	?	i	i	?	.	.
Cc1cccc(/C=N\NC(=O)c2ccc(Cl)cc2)c1O	4.6µM*	?	?	?	?	3.3µM*
CCN(C[C@H]1N[C@@](Cc2ccccc2)(C(=O)OC)[C@H]2C(=O)N(Cc3ccccc3)C(=O)[C@@H]12)C(=O)COc1ccccc1	21µM*	i	i	18µM*	4%	4%
O=C(Nc1cccc(F)c1)C1CCCCC1	-1%	?	i	1%	?	1%
COc1ccc(OCc2nc3c4c(-c5ccc(OC)cc5)c(-c5ccc(OC)cc5)oc4ncn3n2)cc1	-8%	i	i	3%	.	.
COc1ccccc1NC(=O)C/C(C)=N/NC(=O)COc1c(Br)cc(Br)cc1OC	-10%	i	i	?	-1%	-7%
CCCCc1cc(=O)oc2cc(C)c(CN3CCCC3)c(O)c12	-29%	18µM*	i	?	?	-4%
COc1ccc(CN2CCC[C@]3(N[C@H](c4ccc(C)cc4)[C@@H]4C(=O)N(Cc5ccccc5)C(=O)[C@@H]43)C2=O)cc1	?	i	i	?	-1%	-4%
COc1ccccc1/C=C/c1nc2ccccc2[nH]1	?	i	i	14µM*	.	.
CC1CCCN(CCOc2cccc(Oc3ccccc3)c2)C1 (stereo unspecified)	26µM*	i	i	?	?	-3%
CCC(C)(C)NC(=O)C1CCCN(S(=O)(=O)c2ccc3c(c2)CC(C)N3C(=O)C2CC2)C1 (stereo unspecified)	?	i	i	-11%	0%	-3%
Cc1cc(Cl)c(O)c(-n2nc3ccccc3n2)c1	21µM*	i	i	?	10%	18%
COc1cc(OC)cc(C(=O)Nc2ccc3nc4c(c(Nc5ccc(OC)c(OC)c5)c3c2)CCCC4)c1	4.1µM*	i	i	23µM*	.	.
Nc1ncnc2c1nc(Br)n2C1OC(CO)C(O)C1O (stereo unspecified)	?	.	.	2.3µM*	.	.
CC(NC(=O)CCCc1nnc2n(C)c(=O)c3sccc3n12)c1ccccc1 (stereo unspecified)	-7%	i	i	-7%	-6%	9%
CCOC(=O)C(=N/O)/C(C)=N/NC(=O)C(=O)Nc1ccc(Cl)cc1	4.1µM*	i	i	2.1µM*	-26%	-4%
COc1cccc(/C=N/NC(=O)C(=O)Nc2ccccc2OC(F)(F)C(F)F)c1O	3.3µM*	?	9.2µM*	3.3µM*	?	?
CN(CC(=O)Nc1ccc(F)cc1)C(=O)COc1ccccc1Cc1ccccc1	?	18µM*	?	?	-8%	-24%
